# Test results reported in the supplement of paper PMC6992640.
# Counter-ions that a name gives are not always drawn. ± gives the standard deviation of the averaged measurements.
# Columns and labels:
# Assay in all cases: cell viability (% of vehicle); higher = less cytotoxic
# Settings in all cases: 10 µM; 72 h
# [1] = test system: HCI01 (cells of a triple-negative basal-like breast cancer xenograft)
# [2] = test system: HCI03 (cells of an ER-positive luminal breast cancer xenograft)
# [3] = test system: HCI09 (cells of a triple-negative luminal androgen receptor type breast cancer xenograft)
# [4] = test system: HCI11 (cells of an ER-positive luminal breast cancer xenograft)
# [5] = test system: HCI13 (cells of an ER-positive luminal breast cancer xenograft)
# [6] = test system: HCI16 (cells of a triple-negative basal-like breast cancer xenograft)
# [7] = test system: UCD52 (cells of a triple-negative basal-like breast cancer xenograft)
# [8] = test system: WHIM2 (cells of a triple-negative basal-like breast cancer xenograft)
# [9] = test system: WHIM30 (cells of a triple-negative basal-like breast cancer xenograft)
# 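Also: PDX cells carrying CMV promoter-driven luciferase, viability read as total photon flux per second by IVIS imaging following D-luciferin, vehicle control 0.1% DMSO.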
Compound,cell viability [1],cell viability [2],cell viability [3],cell viability [4],cell viability [5],cell viability [6],cell viability [7],cell viability [8],cell viability [9]
Cl.Cn1c(CCCC(=O)O)nc2cc(N(CCCl)CCCl)ccc21 [Bendamustine HCl],98.2 ± 7.3,93.5,95.2 ± 2.5,83.5,94.9 ± 12,77.4,97.9 ± 1.9,71.4 ± 9.1,92.1 ± 14
CN1[C@@H]2C[C@@H](O)C[C@H]1[C@@H]1O[C@@H]12 [Scopine],134 ± 21,138,110 ± 8.5,110,129 ± 14,99,103 ± 18,112 ± 21,144 ± 4
CN(C)C(=O)C(CCN1CCC(O)(c2ccc(Cl)cc2)CC1)(c1ccccc1)c1ccccc1.Cl [Loperamide HCl],102 ± 20,84.8,53.5 ± 15,98.7,79.2 ± 6.6,95.1,49.1 ± 1.4,59.8 ± 8.3,102 ± 9.7
Cc1cccc(C)c1NC(=O)CN1CCCC1=O [Nefiracetam],124 ± 21,128,99.9 ± 6.5,91.9,149 ± 33,113,74.9 ± 0.92,85.6 ± 9.6,165 ± 5.6
O.O=P1(N(CCCl)CCCl)NCCCO1 (stereo not drawn) [Cyclophosphamide monohydrate],133 ± 17,147,90.3 ± 17,125,140 ± 5.4,125,98.5 ± 2.4,106 ± 2.2,130 ± 8.5
CCC1(c2ccc(N)cc2)CCC(=O)NC1=O (stereo not drawn) [Aminoglutethimide],108 ± 13,113,103 ± 12,103,112 ± 12,103,93.01 ± 0.41,88.9 ± 8,108 ± 2.7
CN1C2CCC1CC(OC(=O)C(CO)c1ccccc1)C2 (stereo not drawn) [Hyoscyamine],135 ± 14,132,109 ± 16,94.3,145 ± 5.8,118,74.2 ± 7.5,93.8 ± 4,108 ± 3.8
Cn1c(COP(=O)(NCCBr)NCCBr)cnc1[N+](=O)[O-],99.5 ± 14,100,123 ± 33,120,153.9 ± 0.46,44.9,81.4 ± 2.1,44.6 ± 2.6,107 ± 2.5
NC(Cc1ccc(N(CCCl)CCCl)cc1)C(=O)O (stereo not drawn) [Melphalan],76 ± 14,116,91.1 ± 6.3,107,77.7 ± 3.6,63.1,75.3 ± 11,58.5 ± 8.7,124 ± 3.2
O=C(OC1CC2CCC(C1)[N+]21CCCC1)C(O)(c1ccccc1)c1ccccc1.[Cl-] (stereo not drawn) [Trospium chloride],158 ± 1.6,119,112 ± 5.4,124,157 ± 39,165,101 ± 10,110 ± 14,121 ± 3.2
NCCC(O)(P(=O)([O-])O)P(=O)([O-])O.[Na+].[Na+] [Pamidronate Disodium],85.1 ± 9.1,82.9,86.9 ± 2.1,80.8,95.2 ± 14,59.9,76.4 ± 15,75 ± 21,92.4 ± 13
CCCC[N+]1(C)[C@@H]2C[C@@H](OC(=O)[C@H](CO)c3ccccc3)C[C@H]1[C@@H]1O[C@@H]12 (stereo partly drawn) [Scopolamine butylbromide],105 ± 5.4,116,88.8 ± 19,97.3,97.4 ± 2.5,119,100.7 ± 0.64,137 ± 14,133 ± 4.2
Cc1cc(O)ccc1Cl [Chlorocresol],114 ± 41,120,88.6 ± 17,85.9,77.6 ± 8.4,107,87.1 ± 2.5,98.6 ± 25,91.9 ± 1.3
C[C@@H]1CC[C@H]2[C@@H](C)C(=O)O[C@@H]3OC4(C)CC[C@@H]1[C@]32OO4 [Artemisinine],125 ± 38,139,91.1 ± 1.5,102,95.7 ± 11,153,97.45 ± 0.15,93.9 ± 15,96.3 ± 17
O=P1(N(CCCl)CCCl)NCCCO1 (stereo not drawn) [Cyclophosphamide],107 ± 4.7,98,104.9 ± 0.44,88.5,112 ± 5.9,80.3,99.09 ± 0.21,79.86 ± 0.25,115 ± 14
C=CCN1CCC23c4c5ccc(O)c4OC2C(=O)CCC3(O)C1C5.Cl (stereo not drawn) [Naloxone HCl],124 ± 20,125,101 ± 18,93.5,130 ± 23,112,74.1 ± 13,86 ± 15,91.4 ± 2.9
C[C@]12COC(=O)C[C@@H]1CC[C@@H]1[C@@H]2CC[C@@]2(C)[C@H]1CC[C@]2(C)O [Oxandrolone],98.9 ± 17,108,107.8 ± 0.62,89.1,147 ± 18,117,95.8 ± 5.3,110 ± 23,110 ± 13
NC(=O)CN1CC(O)CC1=O (stereo not drawn) [Oxiracetam],111 ± 16,115,98.3 ± 9.9,71,123 ± 12,126,117 ± 3.4,112 ± 15,134 ± 8.7
CC(C)NCC(O)c1ccccc1Cl.Cl (stereo not drawn) [Clorprenaline HCL],104 ± 18,121,73.1 ± 30,93.9,83.1 ± 11,104,90.6 ± 16,88.3 ± 13,103 ± 2.4
COc1ccc(C(CN(C)C)C2(O)CCCCC2)cc1.Cl (stereo not drawn) [Venlafaxine],103 ± 4.2,139,99.26 ± 0.21,103,124 ± 11,106,119 ± 17,118 ± 10,169 ± 35

Compound,cell viability [1],cell viability [2],cell viability [3],cell viability [4],cell viability [5],cell viability [6],cell viability [7],cell viability [8],cell viability [9]
CC1C=CC=CCCC=CC=CC=CC=CC(OC2OC(C)C(O)C(N)C2O)CC2OC(O)(CC(O)C(O)CCC(O)CC(O)CC(O)CC(=O)OC(C)C(C)C1O)CC(O)C2C(=O)O (stereo not drawn) [Nystatin (Fungicidin)],121 ± 47,139,128 ± 2.6,98.5,167 ± 21,150,118 ± 0.94,96.5 ± 1.8,147 ± 6.6
COc1ccc(C(=O)N2CCCC2=O)cc1 [Aniracetam],102 ± 2,107,147 ± 79,104,139 ± 1.5,95.4,96 ± 7.3,94.8 ± 14,86.1 ± 6.5
CC(O)(CS(=O)(=O)c1ccc(F)cc1)C(=O)Nc1ccc(C#N)c(C(F)(F)F)c1 (stereo not drawn) [Bicalutamide],108 ± 8.9,113,90.6 ± 13,90.2,127 ± 3.6,108,89.7 ± 11,90.2 ± 6.4,108 ± 3.1
C[C@]12CC[C@H]3[C@@H](CC[C@@]45O[C@@H]4C(O)=C(C#N)C[C@]35C)[C@@H]1CC[C@@H]2O [Trilostane],131 ± 24,119,90.1 ± 5.6,114,73.7 ± 19,103,115 ± 8.4,115 ± 15,100 ± 15
O=C(OC1C[N+]2(CCCOc3ccccc3)CCC1CC2)C(O)(c1cccs1)c1cccs1.[Br-] (stereo not drawn) [Aclidinium Bromide],113 ± 14,131,104 ± 6.3,94.2,185 ± 6.3,93.9,79.7 ± 14,84.7 ± 7.7,106 ± 11
CN(C)C(=O)Oc1ccc[n+](C)c1.[Br-] [Pyridostigmine Bromide],104 ± 11,120,103 ± 3.5,92.1,136 ± 13,105,72 ± 2.6,96.8 ± 6.6,101 ± 3.2
Cc1cccc(C(C)c2cnc[nH]2)c1C (stereo not drawn) [Dexmedetomidine],129 ± 5.7,106,90.4 ± 10,105,103 ± 16,148,92.7 ± 0.94,106 ± 9.5,120 ± 5.1
CCNCC.O=C(O)Cc1ccccc1Nc1c(Cl)cccc1Cl [Diclofenac Diethylamine],91.7 ± 19,77.9,88.7 ± 1.8,83.1,70.4 ± 10,113,69 ± 2.6,108 ± 7.9,94.02 ± 0.47
CC(=O)Nc1cc([As](=O)(O)O)ccc1O [Arsonic acid],105 ± 4.4,144,102 ± 22,112,73.2 ± 4.5,105,112 ± 25,101 ± 23,132 ± 15
CCN(C)C(=O)Oc1cccc(C(C)N(C)C)c1 (stereo not drawn) [Rivastigmine],107 ± 11,112,109 ± 4.2,106,98.3 ± 1.7,96.3,101 ± 7.6,103 ± 16,118 ± 9.7
CN(C)C1C(=O)C(C(N)=O)=C(O)C2(O)C(=O)C3=C(O)c4c(O)cccc4C(C)(O)C3C(O)C12 (stereo not drawn) [Oxytetracycline (Terramycin)],83 ± 9.9,126,108 ± 23,85.3,115 ± 6.2,122,99.8 ± 2.1,72.1 ± 17,121 ± 4.7
Br.COC(=O)C1=CCCN(C)C1 [Arecoline hydrobromide],94 ± 16,135,106 ± 21,88.9,103 ± 9.4,121,121 ± 21,116 ± 1.5,114 ± 16
Cc1c(N)nc(C(CC(N)=O)NCC(N)C(N)=O)nc1C(=O)NC(C(=O)NC(C)C(O)C(C)C(=O)NC(C(=O)NCCc1nc(-c2nc(C(=O)NCCC[S+](C)C)cs2)cs1)C(C)O)C(O[C@@H]1O[C@@H](CO)[C@@H](O)[C@H](O)[C@@H]1O[C@H]1O[C@H](CO)[C@@H](O)[C@H](OC(N)=O)[C@@H]1O)c1cnc[nH]1 (stereo partly drawn) [Bleomycin Sulfate],117 ± 3.2,–,61.2 ± 15,106,39.2 ± 24,83.4,109 ± 6.6,77 ± 1.2,100 ± 27
CCC(COC(=O)c1cc(OC)c(OC)c(OC)c1)(c1ccccc1)N(C)C (stereo not drawn) [Trimebutine],116 ± 6.9,109,103 ± 7.8,92.9,–,135,84.9 ± 15,96.2 ± 2.8,111.2 ± 0.53
CCC[C@H](C)[C@@]1(CC)C(=O)N=C([O-])NC1=O.[Na+] [Pentobarbital sodium salt],86.4 ± 3,105,81.9 ± 8.1,85.2,96.3 ± 17,87,86.6 ± 2.1,96.2 ± 21,99.4 ± 11
CCC1=C[C@H]2CN3CCc4c([nH]c5ccccc45)[C@@](C(=O)OC)(C2)[C@@H]13 [Catharanthine],88.2 ± 14,122,99.5 ± 13,92.1,94 ± 2.4,124,101 ± 2.3,85.5 ± 14,97 ± 3.2
"Cl.NCC(O)c1ccc(O)cc1 (racemic) [(+,-)-Octopamine HCl]",101 ± 10,119,93 ± 10,98.3,–,120,91.1 ± 16,87.9 ± 7.5,149.4 ± 0.28
O=C(O)CCCc1ccc(N(CCCl)CCCl)cc1 [Chlorambucil],109 ± 15,179,99.8 ± 1.1,92,113.2 ± 0.69,131,108 ± 4.7,96.7 ± 9.3,126 ± 8.3
CCCC1CC(=O)N(C(CC)C(N)=O)C1 (stereo not drawn) [Brivaracetam],98 ± 7,163,97.1 ± 1.8,89.3,87.83 ± 0.76,101,106 ± 1.4,98.2 ± 12,128 ± 11
